The structures appear in SMILES notation. “And” between values parts separate entries of the source, which are not always exact repeats. Equal entries are not always repeated. Results filed as inconclusive are left out. Some structures have more than one record in an assay (separate samples or runs), and their calls can disagree. The source made the active and inactive calls. Calls come from the whole dose curve; as a rule, active = well fitted inhibition curve with a large enough effect; inconclusive = small, poorly fitted or top-dose-only effect; inactive = flat fitted curve, though single readings scatter.
% is set by controls: 0 for no effect and ±100 for the full control effect; potency is the fitted concentration of half-maximal effect.

The assay has as its system HEK293. As to the kind of experiment: Cytotoxic Profiling of Annotated Libraries Using Quantitative High-Throughput Screening (AID 1296008). Note: nearly all actives have a fitted effect of over 60% in size. The conditions noted are these: Five cell lines viability, CellTiter-Glo ATP luminescence, 48-72 h; max response: stronger effect = lower value. The text has this:
Cell-based phenotypic screening is a commonly used approach to discover biological pathways, novel drug targets, chemical probes and high-quality hit-to-lead molecules. Many hits identified from high-throughput screening campaign are ruled out through a series of follow-up potency, selectivity/specificity, and cytotoxicity assays. Prioritization of molecules with little or no cytotoxicity for a more in-depth downstream evaluation influence the future direction of projects, so cytotoxicity profiling of the screening libraries at early stage is essential for increasing the likelihood of candidate success. […] For the annotated library, we also examined the primary targets and mechanistic pathways regularly associated with cell death. To our knowledge, this is the first study to use high-throughput screening to profile large libraries for cytotoxicity assessment in both normal and cancer cell lines. In summary, the results generated here constitutes a valuable resource for the scientific community and provides insight on identifying cytotoxic compounds with particular mechanisms of action, and prioritizing compounds with suitable cytotoxicity profile for further evaluation.
A pintool (Kalypsys) was used to transfer 23 nL of compound solution to the 1536-well assay plates. After 48 or 72 hr incubation at 37 degree Celsius, 5% CO2 and 95% humidity, 2.5 uL of CellTiter-Glo (Promega) was dispensed into each well using a dispenser (Aspect Automation, St. Paul, MN) with solenoid valves (Lee Valves, Westbrook CT). Plates were left at room temperature for 10 min before imaging the ATP-coupled luminescence using a ViewLux microplate imager (PerkinElmer, Waltham, MA).
In general terms: Cellular ATP, detected with luciferase, serves as a proxy for viable cell number.
As to `O=C(Nc1cccc(Cl)c1)Nc1ncc(CCNc2ncnc3ccsc23)s1`, the Potency was 16.6 µM (active).

Regarding `OC[C@H]1O[C@@H](Oc2ccc(O)cc2)[C@H](O)[C@@H](O)[C@H]1O`, the max response is 3.31% (inactive).

With `FC(F)(F)c1ccc(C=Cc2nc(COc3ccc(CCCCn4ccnn4)cc3)co2)cc1`, the max response is -116% (inactive).

On to `Cc1cc2nc3c(=O)[nH]c(=O)nc-3n(CC(O)C(O)C(O)CO)c2cc1C` (stereo not given), for which the max response was -3.68% (inactive).

As to `CCN1CCN(c2ccc(Nc3cc(N(C)C(=O)Nc4c(Cl)c(OC)cc(OC)c4Cl)ncn3)cc2)CC1`, the Potency is 16.4 µM (active).

On to `NC[C@H]1O[C@H](O[C@@H]2[C@@H](O)[C@@H](O[C@H]3O[C@H](CO)[C@@H](O)[C@H](N)[C@@H]3O)[C@H](N)C[C@@H]2N)[C@H](O)[C@@H](O)[C@H]1O`, for which the max response is -2.16% (inactive).

`Cc1ccc2c(c1)C(=O)[C@]1(O)CCN(c3ccccc3)C1=N2`: the max response was -19.6% (inactive).

For `COc1nccc(-c2c(-c3ccc(F)cc3)ncn2C2CCNCC2)n1`, the max response is -20% (inactive) and the Potency was 3.32 µM (active).

Turning to `NC(N)=Nc1nc(CSCCC(N)=NS(N)(=O)=O)cs1`, the max response was -1.73% (inactive).

As for `CCOc1ccccc1N=Nc1c(C)[nH]n(-c2nc(-c3ccccc3)cs2)c1=O`, the max response is -20.4% (inactive).

On to `CC1(C)[C@H]2CC[C@]3(C)[C@@H](C(=O)C=C4[C@@H]5C[C@@](C)(C(=O)O)CC[C@]5(C)CC[C@]43C)[C@@]2(C)CC[C@@H]1O`, for which the max response was -1.55% (inactive).

Regarding `COc1cc(C=CC(=O)O)ccc1O`, the max response is -0.866% (inactive).

With `CC=C(C(=CC)c1ccc(O)cc1)c1ccc(O)cc1`, the max response is -14% (inactive).

Turning to `CN(C)c1nc(Cc2ccc(NC(=O)c3ccc(C(F)(F)F)cc3)cc2)nc(N(C)C)c1CC(=O)O`, the max response was 3.18% (inactive) and the result was inactive.

Turning to `COc1cccc(OC)c1-c1cc(C(=O)NC2(C(=O)O)C3CC4CC(C3)CC2C4)nn1-c1ccnc2cc(Cl)ccc12` (stereo not given), the max response is -21.7% (inactive).

Turning to `CCNC(=O)c1noc(-c2cc(C(C)C)c(O)cc2O)c1-c1ccc(CN2CCOCC2)cc1`, the Potency is 46.9 nM (active) and 9.2 nM (active).

With `COC(=O)[C@H](c1ccccc1Cl)N1CCc2sccc2C1`, the max response is 3.92% (inactive).

Regarding `CC(C)(CO)[C@@H](O)C(=O)NCCC(=O)O`, the compound was called inactive.

On to `CN1[C@H]2CC[C@H]1CC(OC(=O)c1c[nH]c3ccccc13)C2` (stereo not given in full), for which the max response is -1.65% (inactive).

As to `CCn1c(-c2nonc2N)nc2cncc(CNC3CCNCC3)c21`, the Potency is 10.5 µM (active) and 2.31 µM (active).

Turning to `Cc1cnc(-c2cc(N3CCN(C(=O)CCS(C)(=O)=O)CC3)ncc2Cl)c(C)c1`, the max response was 2.19% (inactive) and the compound was called inactive.

In the case of `O=C(O)C1=NC(C(=O)O)CC(C=CN2c3cc(O)c(OC4OC(CO)C(O)C(O)C4O)cc3CC2C(=O)O)=C1` (stereo not given), the compound was called inactive.

With `Cc1ccc(S(=O)(=O)Nc2nc3ccccc3nc2Nc2ccc3nsnc3c2)cc1`, the max response was 4.32% (inactive).

Take `COc1ccc(CCN(C)CCCOc2ccc(S(=O)(=O)c3[nH]c4ccccc4c3C(C)C)cc2)cc1OC`: the max response is -1.95% (inactive).

For the compound `NC(=O)c1nnn(Cc2cc(Cl)c(C(=O)c3ccc(Cl)cc3)c(Cl)c2)c1N`, the Potency is 20.9 µM (active).

For `Cc1cnc(Nc2cccc(CN3CCOCC3)c2)nc1Nc1cccc(S(=O)(=O)NC(C)(C)C)c1`, the outcome was inactive.

Regarding `Nc1nc(Cl)nc2c1ncn2[C@@H]1O[C@H](CO)[C@@H](O)[C@H]1F`, the Potency was 0.469 µM (active).

As to `CS(=O)(=O)c1ccc(C2=C(c3ccccc3)C(=O)OC2)cc1`, the compound was called inactive.

On to `CCCCn1c(=O)n(Cc2ccccc2F)c(=O)c2[nH]c(Cc3ccc(NC(C)=O)cc3)nc21`, for which the max response was -5.59% (inactive) and -2.73% (inactive).

`C[C@H]1O[C@@H](n2cc(F)c(=O)[nH]c2=O)[C@H](O)[C@H]1O`: the Potency is 13.2 µM (active).

For the compound `CN1CCN2c3ncccc3Cc3ccccc3C2C1` (stereo not given), the max response was -5% (inactive).

As for `Cc1ccc2c(c1)c1c(n2CCc2ccc(C)nc2)CCN(C)C1`, the max response was -7.19% (inactive) and the Potency was 14.6 µM (active).

With `Cc1cc(NC(=O)Nc2ccc(N(C)C)cc2)c2cc(F)cc(F)c2n1`, the Potency was 14.8 µM (active).

As for `CCN(CC)CCCCNc1nc2cc(Cl)c(Cl)cc2nc1-c1ccc(-c2cccs2)s1`, the Potency was 29.6 µM (active).

`N#Cc1ccc(Oc2ccc3c(c2)COB3O)cc1`: the max response is -0.565% (inactive).

Take `CN[C@@H]1CN(c2ccc3c(=O)c(C(=O)O)cn(-c4nccs4)c3n2)C[C@@H]1OC`: the Potency was 1.29 µM (active).

Source of the values: PubChem BioAssay (NCATS).
